Measured values: PubChem BioAssay AID720722 (Molecular Libraries Program, Specialized Chemistry Center, …, 2013)
The source made the active and inactive calls. Cut-off not given; nearly all actives show IC50 up to about 12 µM.

assay: blockers of mitochondrial swelling – biochemical, absorbance, isolated mitochondria, dry powder samples, dose response (AID 720722)

IC50, active:
CCOC(=O)N1CCN(S(=O)(=O)c2ccc(C(=O)N(CCCN(C)C)c3nc4c(C)c(C)ccc4s3)cc2)CC1 5.28 µM
O=C(CC1NCCc2ccccc21)Nc1ccc(Cl)cc1 (configuration not stated) 2.78 µM
N#Cc1c(NCCN)nc(-c2ccco2)c2c1CCCC2 8.12 µM
CCN(CC)c1ccc(NC(=O)c2cc(Cl)ccc2OC)cc1 5.7 µM
Cc1cc(C)c2nc(N(CCCN(C)C)C(=O)C3=COCCO3)sc2c1 3.11 µM
Cc1ccc2nc(N(CCCN(C)C)C(=O)CCc3ccccc3)sc2c1 1.58 µM
C=CCNCCCOc1ccc(C)cc1Br 11.6 µM
COc1ccc(C)c2sc(N(CCCN(C)C)C(=O)CS(=O)(=O)c3ccc(F)cc3)nc12 3.9 µM
COc1cc(NC(=O)c2cc(-c3cccc(O)c3)on2)cc(OC)c1OC 0.391 µM
CNCCC=C1c2ccccc2CCc2ccccc21 8.45 µM
C=CCNCCOCCOc1ccc(Cl)cc1C(C)(C)C 4.04 µM
CC1CCCN(CCC(=O)c2ccc(Br)cc2)C1 (configuration not stated) 3.14 µM
COCCCNCCCOc1ccc(Cl)cc1C(C)(C)C 4.04 µM
COc1ccc(Cl)cc1C(=O)Nc1ccc(CN2CCCCC2)cc1 5.08 µM
COc1cc(CNCCO)cc(Cl)c1OCc1ccccc1Cl 2.69 µM
CCN(CC)CCCN=Cc1c(O)n(Cc2ccccc2)c(=O)c2ccccc12 3.34 µM
Cc1cc(C)c2nc(N(CCCN(C)C)C(=O)c3ccc(S(=O)(=O)N4CCCCCC4)cc3)sc2c1 2.07 µM
